Results filed as inconclusive are left out. Unless noted, calls follow the shape of the dose curve; as a rule, active = well fitted curve in either direction with a large enough effect (not every such curve was filed as active); inconclusive = small, poorly fitted or top-dose-only effect, or another doubt; inactive = flat fitted curve, though single readings scatter.
Columns and labels:
[1] = AP1 Signaling Pathway (AID 357); details: ME-180 AP-1-bla reporter, EGF-induced, beta-lactamase ratio, 5 h; at 17.2 µM (top of the series) unless noted;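 also: ME-180 reporter cells stimulated with EGF at its EC50 level; % is scaled to controls: 0 for no effect and ±100 for the full control effect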
Procedure, shortened: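 Cells are seeded overnight, exposed to compound titrations and an EC50 level of EGF for 5 hours at 37 °C, then loaded with CCF4 dye for 2.5 hours. Beta-lactamase activity under the AP-1 element is read as a blue/green ratio.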

[2] = NFAT Signaling Pathway (AID 444); details: Jurkat NFAT-bla M1, carbachol, beta-lactamase ratio, 5 h; at 17.2 µM (top of the series) unless noted;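 also: carbachol stimulus at about its EC50 of 1 µM final; % is scaled to controls: 0 for no effect and ±100 for the full control effect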
Procedure, shortened: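 Jurkat cells with NFAT-driven β-lactamase reporter and co-expressed M1 receptor, stimulated with carbachol (final 1 uM, ~EC50), compound titration, 5 h at 37 °C. CCF4 loaded 1 h at RT; 460/530 nm ratio gave %activity and AC50.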

[3] = Stat Signaling Pathway (AID 446); details: ME-180 SIE beta-lactamase reporter, IL-6 stimulated, 5 h; at 17.2 µM (top of the series) unless noted;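 also: ME-180 cervical cancer cells given 40 pM IL-6 alongside compound; SIE-controlled beta-lactamase reporter measured as 460/530 nm FRET emission ratio; % is scaled to controls: 0 for no effect and ±100 for the full control effect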
Procedure, shortened: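 Screening format detects activators and inhibitors alike: ME-180 SIE-bla cells stimulated at 40 pM IL-6 for 5 hrs with compound, then dual-emission beta-lactamase read at 405 nm excitation.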

[4] = biological target: Glucocorticoid receptor (Homo sapiens) (UniProt P04150); test: GR-GFP Redistribution (AID 450;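 active = compounds whose dose series gives a full or clear partial fitted curve of increased nuclear translocation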; also: potency is read from the fitted curve at half-maximal effect)
Glucocorticoid receptor (Homo sapiens), sequence (P04150 whole entry, looked up): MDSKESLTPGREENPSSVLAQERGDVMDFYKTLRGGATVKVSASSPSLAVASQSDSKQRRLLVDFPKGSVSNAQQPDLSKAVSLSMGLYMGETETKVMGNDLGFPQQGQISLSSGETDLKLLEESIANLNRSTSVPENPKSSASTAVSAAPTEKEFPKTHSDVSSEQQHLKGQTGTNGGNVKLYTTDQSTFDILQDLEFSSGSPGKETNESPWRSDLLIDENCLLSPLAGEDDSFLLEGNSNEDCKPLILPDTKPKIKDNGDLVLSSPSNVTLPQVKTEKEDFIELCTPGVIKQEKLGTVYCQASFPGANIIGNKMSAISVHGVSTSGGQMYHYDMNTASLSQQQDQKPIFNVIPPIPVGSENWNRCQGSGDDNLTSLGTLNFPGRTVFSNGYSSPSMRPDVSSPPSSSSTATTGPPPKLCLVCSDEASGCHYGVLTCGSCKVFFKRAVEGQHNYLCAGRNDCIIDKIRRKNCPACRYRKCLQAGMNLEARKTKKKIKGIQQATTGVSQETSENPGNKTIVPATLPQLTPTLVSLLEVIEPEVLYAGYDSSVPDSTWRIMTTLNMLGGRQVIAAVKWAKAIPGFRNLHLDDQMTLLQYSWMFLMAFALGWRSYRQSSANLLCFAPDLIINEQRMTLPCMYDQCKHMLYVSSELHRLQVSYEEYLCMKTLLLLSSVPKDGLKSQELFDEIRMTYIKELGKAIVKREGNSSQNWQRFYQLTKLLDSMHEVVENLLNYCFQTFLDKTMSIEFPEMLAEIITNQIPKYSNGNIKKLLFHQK

CN1c2ccccc2N(C)C1c1c(O)ccc2ccccc12
inactive: activity change, negative = inhibition [1] -1.37% | activity change, negative = inhibition [2] -27.9% | activity, negative = inhibition [3] -4.67% | Potency [4] > 20.6 µM

CC(C)c1cc(NCCN2CCOCC2)n2c(nc3ccccc32)c1C#N
inactive: activity change, negative = inhibition [1] -4.92% | activity change, negative = inhibition [2] 6.15% | activity, negative = inhibition [3] 9.84% | Potency [4] > 20.6 µM

CCN(CC)CCN1C(=O)C(=O)/C(=C(/O)c2c(C)[nH]c(C(=O)OC)c2C)C1c1ccc(OC)cc1 (stereo not given)
inactive: activity change, negative = inhibition [1] 9.19% | activity change, negative = inhibition [2] 8.2% | activity, negative = inhibition [3] 9.4% | Potency [4] > 20.6 µM

c1ccc(Cc2nnc3n2CCCCC3)cc1
inactive: activity change, negative = inhibition [1] -5.05% | activity change, negative = inhibition [2] -13.9% | activity, negative = inhibition [3] 5.83% | Potency [4] > 20.6 µM

COC(=O)c1ccc(C2/C(=C(/O)c3ccc(OC)cc3)C(=O)C(=O)N2Cc2ccco2)cc1 (stereo not given)
inactive: activity change, negative = inhibition [1] -4.01% | activity change, negative = inhibition [2] -12% | activity, negative = inhibition [3] -22.4% | Potency [4] > 20.6 µM

c1ccc(-c2nnc3sc(Cc4cccs4)nn23)cc1
inactive: activity change, negative = inhibition [1] -13.7% | activity change, negative = inhibition [2] -18.2% | activity, negative = inhibition [3] 16.7% | Potency [4] > 20.6 µM

CC(C)c1cc(NCCCN2CCOCC2)n2c(nc3ccccc32)c1C#N
inactive: activity change, negative = inhibition [1] -14.3% | activity change, negative = inhibition [2] -9.44% | activity, negative = inhibition [3] 0.608% | Potency [4] > 20.6 µM

Cc1cc(=O)n2[nH]cnc2n1
inactive: activity change, negative = inhibition [1] 14.3% | activity change, negative = inhibition [2] 10.4% | activity, negative = inhibition [3] 13.7% | Potency [4] > 20.6 µM

c1ccc(-c2nnc(OCCN3CCOCC3)c3ccccc23)cc1
inactive: activity change, negative = inhibition [1] -8.82% | activity change, negative = inhibition [2] 5.5% | activity, negative = inhibition [3] 5.26% | Potency [4] > 20.6 µM

O=C(C/C(=N/O)c1ccccc1O)C(F)F
inactive: activity change, negative = inhibition [1] 15.8% | activity change, negative = inhibition [2] 0.0588% | activity, negative = inhibition [3] 3.52% | Potency [4] > 20.6 µM

COC(=O)CSc1nnc(C)c(=O)[nH]1
inactive: activity change, negative = inhibition [1] 0.589% | activity change, negative = inhibition [2] 3.42% | activity, negative = inhibition [3] 5.67% | Potency [4] > 20.6 µM

CC(=O)C(=[N+]=[N-])C(=O)NCc1ccccc1
inactive: activity change, negative = inhibition [1] 7.12% | activity change, negative = inhibition [2] -14.9% | activity, negative = inhibition [3] 1.88% | Potency [4] > 20.6 µM

CCOC(=O)CNS(=O)(=O)c1cc(-c2n[nH]c(=O)c3ccccc23)ccc1C
inactive: activity change, negative = inhibition [1] -5.55% | activity change, negative = inhibition [2] 5.83% | activity, negative = inhibition [3] -10.1% | Potency [4] > 20.6 µM

CC1CN(c2oc(-c3cccs3)nc2C#N)CC(C)O1 (stereo not given)
inactive: activity change, negative = inhibition [1] 3.54% | activity change, negative = inhibition [2] 5.83% | activity, negative = inhibition [3] 14.9% | Potency [4] > 20.6 µM

CCn1nnc(C(=O)O)c1C(=O)O
inactive: activity change, negative = inhibition [1] 3.44% | activity change, negative = inhibition [2] 3.87% | activity, negative = inhibition [3] 1.11% | Potency [4] > 20.6 µM

COc1cccc(N2CCN(C3CC(=O)N(c4cccc(Cl)c4)C3=O)CC2)c1 (stereo not given)
inactive: activity change, negative = inhibition [1] -3.08% | activity change, negative = inhibition [2] 12.6% | activity, negative = inhibition [3] -13.6% | Potency [4] > 20.6 µM

Cc1nn(CC(=O)N2CCOCC2)c(=O)c2ccccc12
inactive: activity change, negative = inhibition [1] 10.7% | activity change, negative = inhibition [2] 8.23% | activity, negative = inhibition [3] 1.28% | Potency [4] > 20.6 µM

COc1ccc(OC)c(C2/C(=C(/O)c3cnn(-c4ccccc4)c3C)C(=O)C(=O)N2CCN(C)C)c1 (stereo not given)
inactive: activity change, negative = inhibition [1] 0.346% | activity change, negative = inhibition [2] 4.77% | activity, negative = inhibition [3] 3.03% | Potency [4] > 20.6 µM

CC(=O)C1=C(O)C(=O)N(c2cccc(C(=O)O)c2)C1c1ccccc1F (stereo not given)
inactive: activity change, negative = inhibition [1] -4.91% | activity change, negative = inhibition [2] 3.23% | activity, negative = inhibition [3] 10.6% | Potency [4] > 20.6 µM

Cc1cccc2c1NC(C)CC2C (stereo not given)
inactive: activity change, negative = inhibition [1] 9.08% | activity change, negative = inhibition [2] 11.8% | activity, negative = inhibition [3] 13.3% | Potency [4] > 20.6 µM

N#Cc1c(N)sc(=S)c2c1CCCCC2
inactive: activity change, negative = inhibition [1] 10.8% | activity change, negative = inhibition [2] -12.9% | activity, negative = inhibition [3] -20.4% | Potency [4] > 20.6 µM

CCOC(=O)c1ccc(N2CC(O)=C(c3nc4ccccc4c(=O)[nH]3)C2=N)cc1
inactive: activity change, negative = inhibition [1] -27.9% | activity change, negative = inhibition [2] -8.54% | activity, negative = inhibition [3] -21.7% | Potency [4] > 20.6 µM

OC1CN=C2Sc3ccccc3N2C1 (stereo not given)
inactive: activity change, negative = inhibition [1] 1.76% | activity change, negative = inhibition [2] -2.78% | activity, negative = inhibition [3] -3.59% | Potency [4] > 20.6 µM

COC(=O)C1C(=O)NCC1c1ccccc1 (stereo not given)
inactive: activity change, negative = inhibition [1] 9.38% | activity change, negative = inhibition [2] -1.78% | activity, negative = inhibition [3] 7.06% | Potency [4] > 20.6 µM

COc1cc(-c2nn3c(C4CCCCC4)nnc3s2)cc(OC)c1OC
inactive: activity change, negative = inhibition [1] -16.1% | activity change, negative = inhibition [2] 10.4% | activity, negative = inhibition [3] 0.0449% | Potency [4] > 20.6 µM

Reference: PubChem BioAssay (NCATS)
